# Measured values as given in PubChem BioAssay.
# Several values for one entry are separate records, joined by “and”; a condition that tells them apart may be missing. Identical values can stand only once. For some of these results: Measured potencies and affinities stand elsewhere. Activity calls are given as the source filed them. Unless noted, no rule for the calls is given here.
# Experiments:
# [1] = liver-stage malaria parasite growth inhibition, primary screen, cell-based, HepG2, luciferase luminescence, HepG2 viability (AID 624349; in the data active = parasite load remaining mostly below about 12%, no sharp cut-off; inactive = mostly above about 10%;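 also: 100% = mean of DMSO negative control wells on the same plate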); conditions: P. berghei liver stage in HepG2, luciferase luminescence, concentration not given here; parasite load remaining: stronger effect = lower value; viability: measured here: HepG2 viability without parasites
# [2] = differential killing of epithelial or mesenchymal cells, primary screen, imaging, PC-3E GFP, TEM4-18 mCherry, co-culture (AID 1345086;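 active = compounds killing one labelled cell type while sparing the other, by normalised counts and ratio limits, not self-fluorescent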;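 as to all read-outs here: cells exposed to compound for 72 h before imaging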;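 as to red/green cell ratio (normalised): normalised mesenchymal count divided by normalised epithelial count so high means epithelial killing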); conditions: imaging cell counts, at 1 µM; for red/green cell ratio (normalised): actives lie on both sides
# [3] = test system: Aerobactin synthetase IucA (Klebsiella pneumoniae hvKP1); assay: Biochemical IucA enzyme inhibition primary screen of the Spectrum library (AID 1346200); conditions: malachite green pyrophosphate, A620, at 8 µM, stronger effect = lower value;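 also: 100% = wells without compound and 0% = wells lacking enzyme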
# [4] = target: NAD(+) hydrolase SARM1 (Homo sapiens) (UniProt Q6SZW1); assay: SARM1 TIR NADase inhibitors, cell lysate, NAD-Glo luminescence (AID 1508614;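 active = compound whose remaining NAD level is above about 45 nM, limit read from the data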;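 also: higher remaining NAD means stronger inhibition of SARM1 NADase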); conditions: SAM-TIR HEK293T lysate NADase, at 1 µM, stronger effect = higher value
# [5] = target: Mitogen-activated protein kinase 7 (Homo sapiens) (UniProt Q13164); assay: ERK5 transactivation activators in reporter cells, primary screen, cell-based, HTS (AID 1508626;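 active = luciferase signal above three times the same-plate solvent-only control wells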;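 also: luciferase driven by Gal4-ERK5 fusion binding five Gal4 sites before minimal TATA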); conditions: HeLa Gal4-ERK5 transactivation, 18 h, at 5 µM, stronger effect = higher value
# [6] = sensitizers of A549 cells to miR-34 induction, primary screen, imaging, A549 dox-inducible miR-34, nuclei and caspase counts (AID 1347080;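 active = compounds whose cell count with miR-34 switched on is under 0.7 times the count with it off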); conditions: A549 miR-34 inducible, Hoechst nuclei count, 48 h
# [7] = polyglutamine-triggered caspase-3 activation inhibitors, cell-based (AID 1583); conditions: polyglutamine-induced caspase-3 activation, cell assay; stronger effect = higher value;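 tested at 10 µM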
# [8] = suppressors of polyQ aggregation in yeast, 75Q-TubU reporter (AID 1593); conditions: Yeast 75Q polyglutamine aggregation reporter
# [9] = rescue of polyQ-huntingtin neuronal dysfunction in worms, whole organism, C. elegans mechanosensory neurons, N-terminal huntingtin (AID 1599); conditions: touch response, stronger effect = higher value
# [10] = inhibitors of mitochondrial cytochrome c release, biochemical, purified mitochondria (AID 1603); conditions: stronger effect = lower value;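 also: mouse liver mitochondria challenged with calcium chloride; signal normalized to the plate average as 100%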
# [11] = inhibitors of polyQ protein aggregation (AID 1604); conditions: polyglutamine-induced protein aggregation inhibition assay; stronger effect = higher value; tested at 2.5 µM
# [12] = enhancers of glutamate uptake in motor neurons, MN-1 cell line (AID 1612); conditions: MN-1 motor neuron cells, stronger effect = higher value;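 also: tested at 1 µM final; 0% = mean of DMSO vehicle wells on each plate; positive means more glutamate uptake than control and negative means less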
# [13] = reducers of polyQ inclusions in PC12 cells, cell-based, NGF-treated PC12, GFPQ80 (AID 1614); conditions: PC12 NGF-treated GFP-polyQ80 inclusion reduction;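 also: lower means fewer inclusions and 0 means no inclusions at all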
# [14] = suppressors of polyglutamine aggregation in yeast, 75Q-TubH (AID 1616); conditions: S. cerevisiae 75Q-TubH polyglutamine aggregation suppression; stronger effect = higher value
# [15] = measured here: epithelial PC-3E GFP cell survival
# [16] = measured here: mesenchymal TEM4-18 mCherry cell survival
# [17] = measured here: relative caspase fold change +Dox/-Dox
# [18] = measured here: total cells with miR-34 induction, stronger effect = lower value
# [19] = measured here: total cells without miR-34 induction
# Mitogen-activated protein kinase 7 (Homo sapiens), sequence (Q13164 whole entry, looked up, the tested form may be a part): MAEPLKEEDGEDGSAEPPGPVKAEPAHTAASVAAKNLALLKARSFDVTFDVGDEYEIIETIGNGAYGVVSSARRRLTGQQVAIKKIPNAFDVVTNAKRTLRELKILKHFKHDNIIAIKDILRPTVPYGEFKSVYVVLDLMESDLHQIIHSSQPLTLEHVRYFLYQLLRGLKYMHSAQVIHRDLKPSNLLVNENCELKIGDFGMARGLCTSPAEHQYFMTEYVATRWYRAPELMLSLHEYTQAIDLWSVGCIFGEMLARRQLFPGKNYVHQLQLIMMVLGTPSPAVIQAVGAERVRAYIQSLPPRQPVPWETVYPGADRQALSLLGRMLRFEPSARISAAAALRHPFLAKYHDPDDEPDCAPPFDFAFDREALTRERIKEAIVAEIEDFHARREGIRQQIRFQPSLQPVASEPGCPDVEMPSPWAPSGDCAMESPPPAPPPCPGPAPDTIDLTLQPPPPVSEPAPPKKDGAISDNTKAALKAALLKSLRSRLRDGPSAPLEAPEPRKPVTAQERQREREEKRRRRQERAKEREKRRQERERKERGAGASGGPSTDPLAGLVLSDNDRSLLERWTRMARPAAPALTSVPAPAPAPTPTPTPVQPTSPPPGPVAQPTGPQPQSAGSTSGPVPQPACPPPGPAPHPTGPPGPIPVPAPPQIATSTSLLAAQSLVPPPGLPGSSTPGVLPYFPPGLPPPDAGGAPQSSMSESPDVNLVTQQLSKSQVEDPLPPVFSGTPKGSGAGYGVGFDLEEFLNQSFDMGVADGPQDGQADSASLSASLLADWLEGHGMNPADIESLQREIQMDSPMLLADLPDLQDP
# NAD(+) hydrolase SARM1 (Homo sapiens), sequence (Q6SZW1 whole entry, looked up, the tested form may be a part): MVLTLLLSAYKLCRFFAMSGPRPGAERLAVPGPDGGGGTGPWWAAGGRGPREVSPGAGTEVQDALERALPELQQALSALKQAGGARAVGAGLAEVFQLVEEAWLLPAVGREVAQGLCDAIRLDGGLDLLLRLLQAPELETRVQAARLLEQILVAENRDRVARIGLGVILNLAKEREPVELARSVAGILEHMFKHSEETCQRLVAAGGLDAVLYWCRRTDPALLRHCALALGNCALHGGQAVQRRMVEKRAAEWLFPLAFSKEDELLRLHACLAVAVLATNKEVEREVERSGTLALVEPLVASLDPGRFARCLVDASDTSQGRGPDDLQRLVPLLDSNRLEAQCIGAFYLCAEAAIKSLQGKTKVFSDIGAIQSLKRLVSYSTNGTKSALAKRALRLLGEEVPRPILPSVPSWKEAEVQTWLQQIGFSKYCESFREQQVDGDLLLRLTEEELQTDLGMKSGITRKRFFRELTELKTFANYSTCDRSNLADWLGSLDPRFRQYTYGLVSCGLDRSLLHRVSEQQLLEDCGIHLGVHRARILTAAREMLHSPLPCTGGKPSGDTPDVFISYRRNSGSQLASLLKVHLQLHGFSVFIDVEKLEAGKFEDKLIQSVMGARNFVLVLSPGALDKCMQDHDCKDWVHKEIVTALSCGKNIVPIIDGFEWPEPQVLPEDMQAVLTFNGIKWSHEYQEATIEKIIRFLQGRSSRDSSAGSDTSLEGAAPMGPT
compound,measurement,setting,value
CNC(C)[C@H](O)c1ccccc1 (some centres not stated),parasite load remaining,[1],77% (inactive)
same,viability,[1],74.2%
same,red/green cell ratio (normalised),[2],1.42 (inactive)
same,normalised cell number,[2]; [15],0.95
same,normalised cell number,[2]; [16],1.35
same,activity remaining,[3],87.2% (inactive)
same,remaining NAD,[4],10 nM (inactive)
same,luciferase signal,[5],52 AU (inactive)
CC(=O)O[C@H]1C(=O)[C@@]2(C)C([C@H](OC(=O)c3ccccc3)[C@]3(O)C[C@H](O)C(C)=C1C3(C)C)[C@]1(OC(C)=O)CO[C@@H]1C[C@@H]2O (some centres not stated),red/green cell ratio (normalised),[2],0.91 (inactive)
same,normalised cell number,[2]; [15],0.99
same,normalised cell number,[2]; [16],0.9
same,activity remaining,[3],96.8% (inactive)
C[C@]12CCC(=O)C=C1C=CC1C2CC[C@@]2(C)C1CC[C@@]2(O)CCC(=O)O (some centres not stated),parasite load remaining,[1],99.8% (inactive) and 46.1% (inactive)
same,viability,[1],62.7% and 93.1%
same,red/green cell ratio (normalised),[2],1.24 (inactive)
same,normalised cell number,[2]; [15],0.95
same,normalised cell number,[2]; [16],1.17
same,activity remaining,[3],110% (inactive)
same,fold change,[6]; stronger effect = lower value,0.912 (inactive)
same,fold change,[6]; [17],3.05
same,cell count,[6]; [18],12000
same,cell count,[6]; [19],13100
same,remaining NAD,[4],10 nM (inactive)
same,luciferase signal,[5],60 AU (inactive)
Oc1ccc2c3c1OC1[C@@H](O)CC[C@@]4(O)[C@@H](C2)N(CC2CCC2)CC[C@]314 (some centres not stated),inhibition,[7],-4.48%
same,score,[8],1.45
same,rescue above control,[9],-8.65
same,cytochrome c release ratio,[10],0.87
same,inhibition of aggregation,[11],52.2%
same,glutamate uptake change,[12],-2.6%
same,inclusion score,[13],2
same,aggregation suppression score,[14],1.67
same,parasite load remaining,[1],136% (inactive) and 45% (inactive)
same,viability,[1],75.1% and 93.8%
same,red/green cell ratio (normalised),[2],0.87 (inactive)
same,normalised cell number,[2]; [15],1.11
same,normalised cell number,[2]; [16],0.97
same,activity remaining,[3],103% (inactive)
same,fold change,[6]; stronger effect = lower value,0.892 (inactive)
same,fold change,[6]; [17],2.83
same,cell count,[6]; [18],12000
same,cell count,[6]; [19],13500
C[C@H]1OC(O[C@H]2[C@@H](O)CC(O[C@H]3[C@@H](O)C[C@H](O[C@H]4CC[C@]5(C)C6CC[C@]7(C)[C@@H](C8=CC(=O)OC8)[C@@H](O)C[C@]7(O)[C@@H]6CC[C@@H]5C4)O[C@@H]3C)O[C@@H]2C)C[C@H](O)C1O (some centres not stated),red/green cell ratio (normalised),[2],0.34 (inactive)
same,normalised cell number,[2]; [15],0.21
same,normalised cell number,[2]; [16],0.07
same,activity remaining,[3],115% (inactive)
C[C@@H]1O[C@@H](O[C@H]2C[C@@H](O)[C@]3(CO)C4C(CC[C@]3(O)C2)[C@@]2(O)CC[C@H](C3=CC(=O)OC3)[C@@]2(C)C[C@H]4O)[C@H](O)[C@H](O)[C@H]1O (some centres not stated),inhibition,[7],78.5%
same,score,[8],1.02
same,rescue above control,[9],3.58
same,cytochrome c release ratio,[10],1.01
same,inhibition of aggregation,[11],75%
same,glutamate uptake change,[12],-21.6%
same,inclusion score,[13],2
same,aggregation suppression score,[14],1.24
same,parasite load remaining,[1],242% (inactive) and -0.205% (inactive)
same,viability,[1],38.6% and 15.3%
same,red/green cell ratio (normalised),[2],0.13 (inactive)
same,normalised cell number,[2]; [15],0.14
same,normalised cell number,[2]; [16],0.02
same,activity remaining,[3],122% (inactive)
same,fold change,[6]; stronger effect = lower value,0.536 (active)
same,fold change,[6]; [17],2.2
same,cell count,[6]; [18],195
same,cell count,[6]; [19],364
O=c1c(O)c(-c2ccc(O)c(O)c2)oc2c(O)c(O)cc(O)c12,red/green cell ratio (normalised),[2],1.09 (inactive)
same,normalised cell number,[2]; [15],0.84
same,normalised cell number,[2]; [16],0.91
same,activity remaining,[3],118% (inactive)
same,luciferase signal,[5],48 AU (inactive)
CC1(C)C(=O)C=C[C@@]2(C)C1=C(O)C(=O)[C@]1(C)C2CC[C@@]2(C)[C@H](c3ccoc3)C[C@H]3O[C@]321 (some centres not stated),red/green cell ratio (normalised),[2],1.22 (inactive)
same,normalised cell number,[2]; [15],0.97
same,normalised cell number,[2]; [16],1.19
same,activity remaining,[3],116% (inactive)
COc1cc2c(cc1OC)[C@@H]1C(=O)c3ccc4c(c3O[C@@H]1CO2)CC(C(C)C)O4 (some centres not stated),red/green cell ratio (normalised),[2],1.13 (inactive)
same,normalised cell number,[2]; [15],0.56
same,normalised cell number,[2]; [16],0.64
same,activity remaining,[3],114% (inactive)
Cc1cc(OC(=O)N2CCCCC2)c(C(C)C)cc1[N+](C)(C)C,red/green cell ratio (normalised),"[2]; counts scaled to control wells, 1 = unselective",0.97 (inactive)
same,normalised cell number,[2]; [15],1.16
same,normalised cell number,[2]; [16],1.13
same,activity remaining,[3],125% (inactive)
same,luciferase signal,[5],48 AU (inactive)
CC1[C@H](C)OC(=O)CC(O)CC(O)CC(O)CCC(O)C(O)C[C@]2(O)CC(O)C(C(=O)O)C(CC(OC3O[C@H](C)[C@@H](O)[C@H](N)[C@@H]3O)/C=C/C=C/C=C/C=C/CC/C=C/C=C/[C@H](C)[C@H]1O)O2 (some centres not stated),inhibition,[7],3.51%
same,score,[8],-0.11
same,rescue above control,[9],3.77
same,cytochrome c release ratio,[10],0.93
same,inhibition of aggregation,[11],30.3%
same,glutamate uptake change,[12],9.44%
same,inclusion score,[13],2
same,aggregation suppression score,[14],0.00787
same,parasite load remaining,[1],87.6% (inactive) and 108% (inactive)
same,viability,[1],71.5% and 89.6%
same,red/green cell ratio (normalised),[2],1.28 (inactive)
same,normalised cell number,[2]; [15],0.98
same,normalised cell number,[2]; [16],1.25
same,activity remaining,[3],89.3% (inactive)
same,fold change,[6]; stronger effect = lower value,0.841 (inactive)
same,fold change,[6]; [17],0.89
same,cell count,[6]; [18],11200
same,cell count,[6]; [19],13400
CC(=O)O[C@@H]1CC2C(C)(C)C(=O)C=C[C@]2(C)C2CC[C@]3(C)C(=CC(=O)O[C@H]3c3ccoc3)[C@@]21C (some centres not stated),red/green cell ratio (normalised),[2],1.01 (inactive)
same,normalised cell number,[2]; [15],0.98
same,normalised cell number,[2]; [16],0.99
same,activity remaining,[3],123% (inactive)
C[N+](C)(C)CC(=O)[O-],inhibition,[7],4.44%
same,score,[8],1.09
same,rescue above control,[9],5.21
same,cytochrome c release ratio,[10],1.34
same,inhibition of aggregation,[11],61.8%
same,glutamate uptake change,[12],21.6%
same,inclusion score,[13],2
same,aggregation suppression score,[14],0.998
same,parasite load remaining,[1],57.1% (inactive) and 50.8% (inactive)
same,viability,[1],76.9% and 89.4%
same,red/green cell ratio (normalised),[2],1.27 (inactive)
same,normalised cell number,[2]; [15],1.09
same,normalised cell number,[2]; [16],1.39
same,activity remaining,[3],124% (inactive)
same,fold change,[6]; stronger effect = lower value,0.862 (inactive)
same,fold change,[6]; [17],4.05
same,cell count,[6]; [18],11400
same,cell count,[6]; [19],13200
C=CCc1ccc(OC)cc1,red/green cell ratio (normalised),[2],1.02 (inactive)
same,normalised cell number,[2]; [15],0.96
same,normalised cell number,[2]; [16],0.99
same,activity remaining,[3],107% (inactive)
same,luciferase signal,[5],52 AU (inactive)
